The values below come from PubChem BioAssay (NCATS).

Results filed as inconclusive are left out. Calls of active or inactive are those of the source. Unless noted, calls follow the shape of the dose curve; as a rule, active = well fitted curve in the direction sought with a large enough effect; inconclusive = small, poorly fitted or top-dose-only effect, or another doubt; inactive = no such curve, though single readings can be large; an effect the other way counts as inactive or inconclusive.

In assay [1] the target is Glutathione peroxidase 1 (Homo sapiens) (UniProt P07203). Nature of the assay: Primary qHTS Assay for Inhibitors of Recombinant Selenoprotein Glutathione Peroxidase 1 (GPX1) (AID 1845191). Also: nearly all actives have a fitted effect of over 65% in size. Also: potency is read from the fitted curve at half-maximal effect. As to activity, negative = inhibition: % is scaled to controls: 0 for no effect and ±100 for the full control effect. In outline:
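GPX1 10 nM, GR 100 nM, GSH 1 mM, NADPH 0.5 mM, CHP 0.5 mM (final). 30-min cpd preincubation, RT. Ex340/Em450 read t=0, t=15 min.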
On the technique in general: In qHTS, concentration-response curves come from the screen itself.

Assay [2] has as its target Phospholipid hydroperoxide glutathione peroxidase GPX4 (Homo sapiens) (UniProt P36969). As to the kind of experiment: Primary qHTS Assay for Inhibitors of Recombinant Selenoprotein Glutathione Peroxidase 4 (GPX4) (AID 1845192). Also: nearly all actives have a fitted effect of over 65% in size. Also: potency is read from the fitted curve at half-maximal effect. As to activity change, negative = inhibition: % is scaled to controls: 0 for no effect and ±100 for the full control effect. The gist of the method:
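qHTS, GR-coupled: GPX4 200 nM + cpd 30 min RT → GSH 1 mM, NADPH 0.5 mM, GR 100 nM → CHP 0.5 mM start; fluor 340/450 at t0 and t15 min; no-enzyme wells as control.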

Assay [3] has as its target Luciferin 4-monooxygenase (Photinus pyralis) (UniProt P08659). Nature of the assay: Primary firefly luciferase (FLuc) qHTS assay for identification of artifact compounds. (AID 1845220). Also: nearly all actives have a fitted effect of over 60% in size.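 As to activity change, negative = inhibition: plate controls were DMSO vehicle for no effect and no enzyme for full effect.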 Conditions: outcome: dose series up to 54.1 µM. The gist of the method:
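Reaction readout was CCD-imaged luminescence, taken 5 min after adding 10 nM purified firefly enzyme to compound-treated wells holding 10 uM luciferin and ATP in pH 7.6 buffer.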

A short description of assay [4]: Primary fluorescence-based thiol-reactive (MSTI) qHTS assay for identification of artifact compounds. (AID 1845221).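 Also: thiol-reactive compounds lower the probe fluorescence signal; nearly all actives have a fitted effect of over 65% in size.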 The gist of the method: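 First, 4 uM MSTI in 2% DMSO/PBS pH 7.4 was dispensed; next, compounds were added; then plates sat 1 h at room temperature without light. Finally, emission at 598 nm was recorded.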
The test system of assay [5] is Nanoluciferase (engineered Oplophorus gracilirostris luciferase). As to the kind of experiment: Primary Nanoluciferase (NLuc) qHTS assay for identification of artifact compounds. (AID 1845222).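 Also: NLuc secreted into diluted conditioned medium of S16 cells.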 In outline: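 Concentration-response data were obtained by luminescence after 5 min with Nano-Glo substrate at 1:100. The enzyme was diluted S16 NLuc-expressing cell medium, preincubated with compound for 15 min at RT. Curves were fitted with a 4-parameter Hill model.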

The nature of assay [6]: Primary redox qHTS assay for identification of artifact compounds. (AID 1845223).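 Also: 0% = DMSO and 100% = reference compound.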 In outline: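 Redox-cycling detection via DTT (250 uM final) oxidation coupled to Amplex Red (25 uM)/HRP (250 mU/mL) in HBSS. 15 min preincubation plus 30 min after DTT, room temperature. Ex/Em 525/598 nm; 4-parameter Hill fit against DMSO and 10 uM DA3003.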
The nature of assay [7]: qHTS drug screen for cell cycle checkpoint inhibitors in PARPi-resistant BRCA-mutant ovarian cancer cell lines. (AID 1963452; calls by dose curve). Conditions: PEO1/OlaR viability, CellTiter-Glo luminescence, 96 h, stronger effect = lower value. The gist of the method:
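PEO1, PEO4 and PEO1/OlaR ovarian cancer cells, 600 per well, exposed 96 h at 37C to a dilution series. Viability read by CellTiter-Glo luminescence, normalized to DMSO and empty wells; activity summarized as Z-AUC.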

Assay [8] can be described thus: qHTS profiling for inhibitors of Plasmodium falciparum proliferation (AID 504749).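 Also: 0% = DMSO vehicle and full inhibition = artemisinin control; nearly all actives have a fitted effect of over 60% in size.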 Conditions: P. falciparum in erythrocytes, SYBR Green DNA, 72 h, at 28.7 µM (top of the series). In outline: (§1)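 Quantitative HTS: compounds pinned into medium, infected erythrocytes added (0.3% parasitemia, 2.5% hematocrit), 72 h culture at 37 C under 5% CO2. Saponin/Triton lysis with SYBR Green I, overnight RT, then fluorescence read.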

Another assay deals with 3D7. The assay is described as above. Conditions: P. falciparum in erythrocytes, SYBR Green DNA, 72 h; series mostly up to 28.7 µM. In outline:
as §1

Setting [9] is: measured here: PEO1 parental Z-AUC.

Sequence of Glutathione peroxidase 1 (Homo sapiens) (P07203 whole entry, looked up): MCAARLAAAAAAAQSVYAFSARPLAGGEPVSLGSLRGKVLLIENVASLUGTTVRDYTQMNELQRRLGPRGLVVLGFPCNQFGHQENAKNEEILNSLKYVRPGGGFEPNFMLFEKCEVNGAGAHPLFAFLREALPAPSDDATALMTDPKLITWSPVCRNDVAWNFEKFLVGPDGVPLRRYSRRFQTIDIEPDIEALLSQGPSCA
Sequence of Phospholipid hydroperoxide glutathione peroxidase GPX4 (Homo sapiens) (P36969 whole entry, looked up): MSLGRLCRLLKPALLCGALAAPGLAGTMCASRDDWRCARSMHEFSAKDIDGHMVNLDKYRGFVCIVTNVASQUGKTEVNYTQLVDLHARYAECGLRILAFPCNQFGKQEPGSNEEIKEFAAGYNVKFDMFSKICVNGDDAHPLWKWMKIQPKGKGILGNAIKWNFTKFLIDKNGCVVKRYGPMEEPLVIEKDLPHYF

Take `COc1ccc(C[C@H](C)NC[C@@H](O)c2ccc(O)c(NC=O)c2)cc1`: the Potency result in assay [1] and in [2] was “inactive” in each case. In addition, the compound was classed as inactive in [3], in [4], in assay [5] and in [6].

On to `Nc1nc2c(c(=O)[nH]1)N(C=O)C(CNc1ccc(C(=O)N[C@@H](CCC(=O)O)C(=O)O)cc1)CN2` (stereo partly drawn), for which the activity, negative = inhibition in assay [1] is -12.1% [at 0.4 µM] (inactive). In assay [2], the activity change, negative = inhibition is -4.6% [at 0.409 µM] (inactive).

Turning to `C=C1[C@H](CO)[C@@H](O)C[C@@H]1n1cnc2c(=O)[nH]c(N)nc21`, the Potency entry in assay [1] and in assay [2] was “inactive” in each case. Besides, the outcome in [3], in assay [4], in assay [5] and in [6] was inactive. For the same compound, the Z-AUC in assay [7] was 1.7 (inactive); in assay [7] (setting [9]) it was 1.15; in [7] (measured here: PEO4 Z-AUC) it was 1.37.

Regarding `CCN(CC)CCOCCOC(=O)C(CC)(CC)c1ccccc1`, the Potency entry in [1] and in [2] was “inactive” in each case. Besides, the compound was classed as inactive in assay [3], in [4], in assay [5] and in [6].

`CN1CCN(C(c2ccccc2)c2ccc(Cl)cc2)CC1` (stereo not drawn): the Potency result in assay [1] and in [2] was “inactive” throughout.

Take `NCCCC[C@H](N)C(=O)O`: the outcome in assay [1] was “inactive [at 0.4 µM]”; in [2] it was “inactive [at 0.409 µM]”.

In the case of `CCOC(=O)Oc1c(OC)cc(C(=O)O[C@@H]2C[C@@H]3CN4CCc5c([nH]c6cc(OC)ccc56)[C@H]4C[C@@H]3[C@H](C(=O)OC)[C@H]2OC)cc1OC`, the Potency entry in assay [1] was “inactive”. Also, the Potency in [2] is 15.8 µM (active).

Turning to `CC(C)(C)NCC(O)c1ccc(O)c(CO)n1` (stereo not drawn), the Potency entry in assay [1] is “inactive”. Further, the Potency in assay [2] is 12.6 µM (active).

For `C/C(=C\C(=O)OCCCCCCCCC(=O)O)C[C@@H]1OC[C@H](C[C@@H]2O[C@H]2[C@@H](C)[C@H](C)O)[C@@H](O)[C@H]1O`, the Potency entry in assay [1] and in [2] was “inactive” in each case. Also, the outcome in assay [3], in assay [4] and in assay [5] was inactive.

On to `C[C@@H]1C[C@H]2[C@@H]3C[C@H](F)C4=CC(=O)C=C[C@]4(C)[C@@]3(Cl)[C@@H](O)C[C@]2(C)[C@H]1C(=O)COC(=O)C(C)(C)C`, for which the Potency entry in [1] and in assay [2] was “inactive” each time.

Regarding `NC(N)=NCC1COC2(CCCCC2)O1` (stereo not drawn), the Potency result in assay [1] and in assay [2] was “inactive” in each case.

In the case of `CC(C)(C)c1ccc(CN2CCN(C(c3ccccc3)c3ccc(Cl)cc3)CC2)cc1` (stereo not drawn), the Potency result in [1] and in [2] was “inactive” in each case. In addition, the result in assay [3], in assay [4], in assay [5] and in assay [6] was inactive.

Consider `NC(=O)[C@@H]1C[C@]2(NC(=O)NC2=O)c2cc(F)ccc2O1`, for which the Potency entry in assay [1] and in assay [2] was “inactive” each time.

As for `CC1(C)[C@@H]2CC[C@@]1(C)[C@H](OC(=O)CSC#N)C2`, the Potency entry in assay [1] and in assay [2] was “inactive” each time.

With `CC(C)(C)C(=O)OCC(=O)[C@H]1CC[C@H]2[C@@H]3CCC4=CC(=O)CC[C@]4(C)[C@H]3CC[C@]12C`, the Potency entry in assay [1] and in [2] was “inactive” each time.

Consider `CCN1C(=O)NC(c2ccccc2)C1=O` (stereo not drawn), for which the Potency result in [1] and in assay [2] was “inactive” each time.

Regarding `NC[C@H]1O[C@H](O[C@H]2[C@H](O)[C@@H](O[C@H]3O[C@H](CO)[C@@H](O)[C@H](N)[C@H]3O)[C@H](N)C[C@@H]2N)[C@H](O)[C@@H](O)[C@@H]1O`, the outcome in assay [1] is “inactive [at 4.49 µM]”; in [2], “inactive [at 4.52 µM]”.

`C=C1CC[C@H](O)CC1=C/C=C1\CCC[C@]2(C)[C@@H]([C@H](C)CCCC(C)(C)O)CC[C@@H]12`: the Potency entry in [1] was “inactive”. The Potency in assay [2] was 14.1 µM (active).

For the compound `CNCC(O)c1ccc(OC(=O)C(C)(C)C)c(OC(=O)C(C)(C)C)c1` (stereo not drawn), the Potency entry in assay [1] and in assay [2] was “inactive” each time.

For `NS(=O)(=O)c1cc2c(cc1Cl)NC(Cc1ccccc1)NS2(=O)=O` (stereo not drawn), the Potency entry in [1] and in [2] was “inactive” in each case.

Take `C=CC1=C(C(=O)O)N2C(=O)[C@@H](NC(=O)/C(=N\O)c3csc(N)n3)[C@H]2SC1` (stereo in doubt): in assay [1], the Potency is 11.4 µM (active). In addition, the Potency entry in assay [2] is “inactive”.

For the compound `OCCN1CCN(CC/C=C2/c3ccccc3Sc3ccc(Cl)cc32)CC1`, the Potency entry in assay [1] and in assay [2] was “inactive” each time.

For `C[C@@H](O)[C@H]1C(=O)N2C(C(=O)[O-])=C(SC3Cn4cnc[n+]4C3)[C@H](C)[C@H]12` (stereo partly drawn), the activity, negative = inhibition in assay [1] was -13.7% [at 9.52 µM] (inactive). In addition, in [2], the activity change, negative = inhibition is -27.3% [at 9.73 µM] (inactive).

`CC(O)[C@H]1CC[C@H]2[C@@H]3CC[C@@H]4C[C@@H](O)CC[C@]4(C)[C@H]3CC[C@]12C` (stereo partly drawn): the Potency entry in assay [1] and in assay [2] was “inactive” each time.

Take `COc1ccc2c(c1)N(C[C@H](C)CN(C)C)c1ccccc1S2`: the Potency entry in assay [1] and in [2] was “inactive” in each case.

For `CC(C)(C)NCC(O)CSc1nc(-c2ccc(C(N)=O)s2)cs1` (stereo not drawn), the figures for the Potency in assay [1] and in assay [2] were 22.7 µM (active) and 12.6 µM (active), respectively.

Take `NC(=O)c1ccc[n+]([C@@H]2O[C@H](COP(=O)([O-])OP(=O)(O)OC[C@H]3O[C@@H](n4cnc5c(N)ncnc54)[C@H](O)[C@@H]3O)[C@@H](O)[C@H]2O)c1`: the Potency result in [1] and in assay [2] was “inactive” each time.

For `C[C@H]1O[C@@H](O[C@H]2[C@@H](O)C[C@H](O[C@H]3[C@@H](O)C[C@H](O[C@H]4CC[C@@]5(C)[C@H](CC[C@@H]6[C@@H]5C[C@@H](O)[C@]5(C)[C@@H](C7=CC(=O)OC7)CC[C@]65O)C4)O[C@@H]3C)O[C@@H]2C)C[C@H](O)[C@@H]1O`, the Potency result (in [1]; in [2]; in the assay with 3D7) was “inactive” throughout. The call in assay [3], in assay [4], in assay [5] and in assay [6] was inactive. The Z-AUC in assay [7] was -1.16 (inactive); in [7] (setting [9]), -1.92; in [7] (measured here: PEO4 Z-AUC), -1.33. For the same compound, the activity, negative = inhibition in [8] (parasite line A) was -10.9% (inactive); in assay [8] (parasite line B), 10.4% (inactive).
